For 8 compounds, growth results are on record in PubChem BioAssay (NCI).

Holding throughout (test): NCI-60 one-dose screen, 48 h (100 = growth as untreated, 0 = no growth, -100 = all killed)
Details in all cases: 10 µM unless noted

Assay [1] relates to NCI-H23 lung.
Assay [2] relates to NCI-H226 lung.
Assay [3] deals with NCI-H322M lung.
The test system of assay [4] is HOP-62 NSCLC.
In assay [5] the test system is NCI-H460 lung.
Assay [6] deals with HOP-92 NSCLC.
The test system of assay [7] is NCI-H522 lung.
The test system of assay [8] is A549/ATCC NSCLC.
Assay [9] deals with 786-0 renal.
Assay [10] deals with COLO 205 colon.
The subject of assay [11] is DU-145 prostate.
Assay [12] deals with K-562 leukemia.
The test system of assay [13] is MALME-3M melanoma.
For assay [14], the system named is MDA-MB-231 breast.
Assay [15] relates to RXF 393 renal.
Assay [16] concerns SF-268 CNS.
Assay [17] deals with SF-295 CNS.
Assay [18] relates to SF-539 CNS.
Assay [19] deals with UACC-257 melanoma.
The test system of assay [20] is M14 melanoma.

Molecules are shown by their SMILES. This is part of a sample that, as a whole, favours compounds with a hit. Of some 83,000 tested, about 20% had one in any assay.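 Step 1: grow cells in 96-well plates. Step 2: add test compound at a single concentration. Step 3: incubate 48 h. Step 4: record percent growth.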 Values without a mark were called inactive. Calls of active or inactive are those of the source. Rule for the calls: active = growth percent below 10; inactive = the rest.

As to `O=S(=O)(O)c1ccc(F)cc1`, the growth in assay [1] was 96.1%; in assay [2] it was 103%; in [3], 97.3%; in assay [4], 92.6%; in assay [5], 111%; in assay [6] it was 116%. The growth in assay [7] is 82.8%; in assay [8] it was 101%; in [9] it was 103%; in [10] it was 114%; in assay [11], 103%; in assay [12], 85%. The growth in [13] was 90.7%; in assay [14], 112%; in assay [15] it was 116%; in assay [16], 93.2%; in [17] it was 96.1%; in [18] it was 102%. Moreover, the results for the growth in assay [19] and in assay [20] were 111% and 98.1%, respectively.

Regarding `CCOC(=O)n1cnc2c(Cl)ncnc21`, the growth is 245% in assay [1]; 113% in assay [2]; 109% in [3]; 136% in assay [4]; 108% in [5]; 95.1% in assay [6]. Further, the growth in assay [7] was 108%; in assay [8], 103%; in assay [9], 159%; in assay [10] it was 98.9%; in assay [11], 106%; in assay [12] it was 106%. The growth in assay [13] is 113%; in [14], 101%; in [15], 104%; in [16], 111%; in [17], 101%; in assay [18], 93.6%. Further, the growth in [19] was 86.4%; in assay [20], 101%.

Take `O=c1c2ccccc2sc2c(NCCN3CCOCC3)nc3ccccc3c12`: the growth is 68% in [1]; 59.2% in assay [2]; 104% in assay [3]; 52% in assay [4]; 27.3% in [5]; 24.8% in assay [6]. Besides, the growth was 63.1% in [7]; 43.1% in [8]; 48.5% in assay [9]; 21.9% in assay [10]; 56% in assay [11]; -11.7% (active) in assay [12]. The growth in assay [13] was 52.2%; in [14] it was 28.9%; in assay [15] it was 11.8%; in assay [16], 66.9%; in [17], -7.24% (active); in assay [18], 47.3%. For the same compound, the growth in assay [19] was 79.8%; in assay [20] it was 5.59% (active).

With `CC(C(C(=O)N1CCCCC1)N1CCCCC1)N1CCCCC1` (stereo not given), the growth in assay [1] was 107%; in assay [2], 109%; in assay [3], 119%; in [4] it was 96.7%; in [5], 114%; in [6], 112%. Besides, the growth in assay [7] is 93.1%; in [8], 94%; in assay [9], 108%; in assay [10] it was 118%; in assay [11], 122%; in [12], 94.7%. Besides, the growth in assay [13] was 118%; in [14], 112%; in assay [15] it was 112%; in assay [16], 115%; in assay [17] it was 117%; in assay [18] it was 116%. The growth in assay [19] was 101%; in assay [20], 103%.

As for `C#CC(=O)/C=C/CCCCCCC#CC(=O)CCC(=O)C#CCCCCCC/C=C/C(=O)C#C`, the growth in [1] was 15%; in [2] it was 122%; in assay [3] it was 93.5%; in assay [4], 61.2%; in assay [5] it was 80%; in [6], -42.3% (active). For the same compound, the growth in assay [7] is -78.6% (active); in assay [8] it was 87.8%; in assay [9], -46.9% (active); in assay [10], -0.795% (active); in assay [11] it was 35.3%; in [12] it was 0.258% (active). The growth is -68.3% (active) in assay [13]; -6.98% (active) in assay [14]; -36.7% (active) in assay [15]; 22.5% in assay [16]; 71.7% in assay [17]; -34.5% (active) in assay [18]. For the same compound, the growth in assay [19] is 62.9%; in assay [20], -19.2% (active).

With `Nc1nccc(=S)[nH]1`, the growth is 92.7% in assay [1]; 103% in assay [2]; 101% in assay [3]; 100% in [4]; 107% in [5]; 110% in assay [6]. The growth in assay [7] was 63.2%; in [8] it was 74.3%; in assay [9], 99.7%; in [10], 127%; in assay [11] it was 112%; in assay [12] it was 97.8%. Also, the growth in assay [13] is 112%; in assay [14], 112%; in [15], 92.5%; in assay [16] it was 98.6%; in assay [17], 103%; in assay [18], 107%. The results for the growth in assay [19] and in assay [20] were 75.7% and 106%, respectively.

`O=C(/C=C/c1ccco1)c1cccc(Nc2nc(Nc3ccccc3)nc(Nc3ccccc3)n2)c1`: the growth in [1] was 57.6%; in assay [2] it was 99.5%; in assay [3], 34.6%; in [4], 86.5%; in assay [5], 8.52% (active); in assay [6], 49.1%. Further, the growth in assay [7] was 78.6%; in assay [8] it was 20.1%; in assay [9], 44%; in assay [10], 62.3%; in [11] it was 95%; in assay [12], 64.4%. For the same compound, the growth in assay [13] is 110%; in assay [14], 67.9%; in [15], 34.5%; in [16], 92.9%; in assay [17], 61.5%; in assay [18], 94.4%. The growth was 101% in assay [19] and 92.1% in [20].

With `CC(=O)Nc1ccc(OC(=O)c2ccccc2O)cc1`, the growth in [1] was 99.5%; in assay [2] it was 106%; in [3], 111%; in [4], 99.8%; in assay [5] it was 106%; in [6], 85%. Moreover, the growth is 106% in [7]; 102% in [8]; 107% in [9]; 108% in [10]; 110% in assay [11]; 88.1% in [12]. Further, the growth in assay [13] is 105%; in assay [14], 108%; in assay [15], 114%; in assay [16] it was 106%; in assay [17] it was 95.3%; in [18] it was 108%. The growth in assay [19] is 111%; in [20], 109%.
